High-throughput results as filed in PubChem BioAssay.
Sampled rows, rich in hits. Any-hit rate of the full collection: about 2.5%.
Cruzain noTriton = qHTS Assay for Promiscuous and Specific Inhibitors of Cruzain (without detergent) | purified cruzain, Z-FR-AMC fluorescence, no detergent | Potency, µM, for the others: max response, negative = inhibition, hits mostly inhibitors | 200,000 tested, 2.3% active | Cruzipain (Trypanosoma cruzi), P25779;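 note: plate controls were enzyme without inhibitor for no effect and buffer without enzyme for full effect; nearly all actives have a fitted effect of over 40% in size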
Target sequence (P25779 123-467 limits assumed): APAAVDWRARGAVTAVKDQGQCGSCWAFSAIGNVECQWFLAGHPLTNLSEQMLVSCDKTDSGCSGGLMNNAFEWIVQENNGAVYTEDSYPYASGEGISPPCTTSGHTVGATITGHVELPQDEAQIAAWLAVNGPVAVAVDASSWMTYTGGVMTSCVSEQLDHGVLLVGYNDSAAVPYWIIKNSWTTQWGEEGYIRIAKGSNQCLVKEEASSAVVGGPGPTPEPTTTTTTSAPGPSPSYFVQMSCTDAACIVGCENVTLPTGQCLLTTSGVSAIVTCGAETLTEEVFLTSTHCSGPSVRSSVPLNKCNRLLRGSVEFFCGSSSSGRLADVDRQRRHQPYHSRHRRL
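Purified cruzain at 1.5 nM, pre-incubated 15 min with compound at room temperature in 100 mM sodium acetate pH 5.5, 5 mM DTT, 0.00005% Triton X-100. Reaction started with 2 uM Z-FR-AMC; AMC fluorescence increase over 60 s gives rate.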
Cruzain inh Det = qHTS Assay for Promiscuous and Specific Inhibitors of Cruzain (with detergent); Cruzipain (Trypanosoma cruzi), P25779; purified cruzain, Z-FR-AMC fluorescence, 0.01% Triton; Potency, µM, without a hit: max response, negative = inhibition, usual class: inhibitors; 200,000 tested, 0.43% active; AID 1478, 2009;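 note: plate controls were neutral wells for no effect and buffer without enzyme for full effect; nearly all actives have a fitted effect of over 40% in size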
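Sodium acetate buffer (100 mM, pH 5.5) containing 5 mM DTT and 0.01% Triton X-100 hosted 1.5 nM cruzain and test compound for 15 min at room temperature. Cleavage of 2 uM Z-FR-AMC was then tracked by fluorescence.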
An asterisk follows results filed as active; ? = inconclusive. Calls come from the whole dose curve; as a rule, active = well fitted curve in the direction sought with a large enough effect; inconclusive = small, poorly fitted or top-dose-only effect, or another doubt; inactive = no such curve, though single readings can be large; an effect the other way counts as inactive or inconclusive. Potency is the fitted concentration of half-maximal effect.

SMILES	Cruzain noTriton	Cruzain inh Det
N#C/C(=C\c1c(Oc2ccc(F)cc2)nc2ccccn2c1=O)c1nc2ccccc2s1	-15%	-8%
Cc1oc2ccc(O)c(CN3CCN(C)CC3)c2c1C(=O)Nc1cccc(Cl)c1C	-1%	-2%
CN(C)Cc1ccccc1-c1cncnc1Nc1ccc(F)cc1	12%	0%
CCOC(=O)CSc1nc2c(sc3ccccc32)c(=O)n1Cc1ccc(OC)cc1	4%	2%
CCc1ccc2c(c1)c(=O)c(S(=O)(=O)c1ccc(F)cc1)cn2CC(=O)Nc1ccc(C)cc1C	-10%	-1%
COc1cccc(-n2nnnc2SCC(=O)Nc2nc3c(s2)CCCC3)c1	25µM*	-6%
CCN(CC)C(=O)c1ccc2c(c1)N(Cc1ccccc1F)C(=O)c1ccccc1S2=O (stereo not drawn)	?	1%
CCc1ccc(NC(=O)CSc2cn(CC(=O)N3CCOCC3)c3ccccc23)cc1	?	0%
Cc1ccc(N2C(=O)CS(=O)(=O)C23C(=O)N(C)c2ccccc23)cc1F (stereo not drawn)	-25%	-2%
COc1ccccc1CN(Cc1cc2cc(C)ccc2[nH]c1=O)Cc1nnnn1Cc1ccco1	-8%	-20%
CCOCCCn1c(=N)c(C(=O)NCc2ccccc2)cc2c(=O)n3ccccc3nc21	-2%	-9%
COc1ccccc1-c1ccc(/C=C2/C=C(CC(C)C)OC2=O)o1	32µM*	-24%
Cc1onc(-c2ccccc2)c1C(=O)Nc1sc2c(c1C#N)CCC2	-21%	-5%
CC(C)(C)c1ccc(-c2nnc(SCC(=O)c3ccc4c(c3)OCCO4)o2)cc1	-11%	1%
COc1ccc(-c2cc(-c3ccc(C)cc3)nc(SCc3nnc(-c4ccccc4)o3)c2C#N)cc1OC	10µM*	-1%
Cc1ccccc1Cn1ccc(-c2ccc(Cl)cc2)c(C#N)c1=O	25µM*	-8%
COc1ccc(NC(=O)C2CCC(CNS(=O)(=O)c3cccc4nsnc34)CC2)cc1OC (stereo not drawn)	-5%	-1%
CCC1CCCCN1C(=O)Cn1c(=O)n(CCCCCC(=O)NCc2ccc(F)cc2)c(=O)c2sccc21 (stereo not drawn)	4%	-2%
CCOc1ccc(CN2C(=O)c3ccccc3Sc3ccc(C(=O)NC4CCC(C)CC4)cc32)cc1 (stereo not drawn)	5µM*	-5%
COc1ccc(NC(=O)C2CCN(S(=O)(=O)c3ccc4c(c3)CCCC(=O)N4)CC2)cc1OC	8%	0%
Cc1ccc(S(=O)(=O)Nc2cc(Cl)c3oc4c(c3c2)CCCC4)cc1	?	6%
CCc1cccc(Nc2ncnc3onc(-c4ccc(F)cc4)c23)c1	2%	-10%
Cc1ccc(C)c2c(SC(C)C(=O)NCc3ccco3)nc(-c3ccccc3)nc12 (stereo not drawn)	4µM*	-8%
CCCCn1cnc2cc(NC(=O)c3cc(OC)c(OC)c(OC)c3)ccc21	9%	-8%
CCCC(=O)OCc1cnc(C)c2oc(=O)c(C(=O)Nc3cccc(C(F)(F)F)c3)cc12	15%	-3%
SMILES	Cruzain noTriton	Cruzain inh Det
Cc1ccc(-n2c3nc(=O)n(C)c(=O)c-3cc3ccccc32)c(C)c1	-10%	8%
CN(C)Cc1c(O)ccc2oc(Cc3ccccc3)cc12	-5%	-1%
COc1ccccc1CNC(=O)c1cccc(Nc2nc3ccccc3n3nnnc23)c1	6%	0%
CCc1cccc(-n2c(=O)c3cccnc3n2CC(=O)NCc2ccc(C)cc2)c1	-17%	1%
CCOc1cc(CNCCSc2nnnn2C)ccc1OCc1ccc(Cl)cc1Cl	14%	-3%
c1ccc2[nH]c(CSc3nnc(-c4ccncc4)o3)nc2c1	13µM*	-20%
COCC(=O)N1CCC2(CCCN(Cc3ccc(C#N)cc3)C2)CC1	-10%	1%
O=c1cc(N2CCNCC2)oc2c(-c3ccccc3)cccc12	-6%	1%
COc1ccc(-c2csc(NC(=O)c3cc(-c4cccs4)nc4ccccc34)n2)c(OC)c1	5µM*	2%
N#Cc1nc(-c2ccco2)oc1N1CCN(c2cccc(Cl)c2)CC1	?	-22%
COP(=O)(OC)c1nc(-c2cccc3ccccc23)oc1N1CCOCC1	15%	-17%
COc1ccc(-c2cc(C(=O)Nc3sc4c(c3C#N)CCCC4)c3ccccc3n2)cc1	7.9µM*	-5%
Cc1ccc2[nH]c(=O)c(CN(Cc3cccs3)Cc3nnnn3CC3CCCO3)cc2c1 (stereo not drawn)	?	1%
CCN(CC)S(=O)(=O)c1cc(C(=O)OCC(=O)c2ccc3c(c2)NC(=O)CO3)ccc1Cl	3%	-4%
COC(=O)COc1cccc(NC(=O)c2ccc(C)cc2)c1	-5%	1%
C(=C\c1nc2ccccc2[nH]1)/c1ccccc1	20µM*	-21%
CC1=NN(C(=O)c2ccncc2)C(=O)[C@@H]1N=Nc1ccc2ccccc2c1	-5%	-3%
O=C(Nn1c(O)c(C=C2N=c3ccccc3=N2)sc1=S)c1ccccc1Cl	-29%	-13%
COc1ccc(Cc2nnc(NC(=O)c3ccc(Cl)c([N+](=O)[O-])c3)s2)cc1	16µM*	7%
Cc1ccc(C)c(CN2C(=O)c3ccccc3Sc3ccc(C(=O)NCc4ccco4)cc32)c1	?	1%
COCCCNC(=O)C(C)n1c2ccccc2c2cnn(C)c(=O)c21 (stereo not drawn)	0%	-5%
O=S(=O)(NCCc1csc2nc(-c3ccc(F)cc3)nn12)c1ccc(Br)cc1	2%	-7%
CCOC(=O)C1CCN(c2cc(C)nc3c(-c4ccccc4OC)c(C)nn23)CC1	-1%	0%
O=C(Nc1ccccc1C(=O)OCC(=O)N1CCc2ccccc2C1)c1ccco1	13µM*	-5%
Cc1nc(N)sc1-c1csc(N(C)c2ccc(O)cc2)n1	5µM*	13µM*
SMILES	Cruzain noTriton	Cruzain inh Det
CN(C)CCNC(=O)c1ccc(Cn2c(=O)c3cccn3c3cccnc32)cc1	-7%	-4%
Cc1nn(CCC(=O)N2CCN(c3ccccc3)CC2)c(C)c1S(=O)(=O)N1CCCC1	?	1%
COc1ccc(Br)c2c1-c1nc(NC(=O)c3cccc(C)c3)sc1C2	6.3µM*	-2%
Clc1ccc(-c2nnc(SCc3nc4ccccc4[nH]3)o2)c(Cl)c1	3%	6.3µM*
COc1cccc(-c2csc(N3CCN(C(=S)Nc4ccc(Cl)cc4)CC3)n2)c1	25µM*	7%
CN1/C(=C\C(=O)COC(=O)CNC(=O)c2ccc3ccccc3c2)C(C)(C)c2ccccc21	25µM*	-24%
COc1ccccc1/C=C/C(=C1/C(=O)N(c2ccccc2)N=C1C)c1ccc(C)cc1	25µM*	-4%
CSc1ccc(C2c3[nH]c4ccccc4c3CCN2C(=O)CCC2CCCC2)cc1 (stereo not drawn)	10µM*	2%
CCOc1ccc(C2c3[nH]c4ccccc4c3CCN2C(=O)CSCc2ccc(F)cc2)cc1 (stereo not drawn)	10µM*	2%
O=C1OC(c2ccc(O)c(-c3ccccc3)c2)(c2ccc(O)c(-c3ccccc3)c2)c2c(Cl)c(Cl)c(Cl)c(Cl)c21	-1%	1%
Cc1ccc(-n2ncc3c(=O)n(Cc4cccc(Cl)c4)cnc32)cc1C	15%	0%
CCc1c(O)nc(SCC(=O)Nc2ccc3c(c2)CCC3)[nH]c1=O	-12%	1%
CCCn1c(=O)sc2cc(NC(=O)c3ccccc3Cl)ccc21	-5%	-7%
CCOC(=O)c1cccc(NC(=O)CCc2c(C)nc3cc(-c4ccc(Cl)cc4)nn3c2C)c1	3%	2%
O=C(NCc1ccccc1)C(c1ccc(F)cc1)N(Cc1ccc2c(c1)OCO2)C(=O)Cn1nnc(-c2cccs2)n1 (stereo not drawn)	13µM*	-2%
COc1ccc(-c2cc(-c3ccccc3)nc(SCC(=O)Nc3nccs3)c2C#N)cc1	7.9µM*	-8%
CCc1ccc(-n2cc(-c3ccc([N+](=O)[O-])cc3)[nH]c2=S)cc1	25µM*	-5%
O=C(CSc1nc2ccccc2[nH]1)c1ccc2c(c1)OCO2	2.5µM*	-1%
CSc1ccc(CCNC(=O)Cn2ncn3c(cc4ccccc43)c2=O)cc1	10%	-2%
